This passage reports inhibition results from ChEMBL document CHEMBL1961873, “Compounds: GSK PKIS; Assays: Nanosyn kinase panel” (2012).

The target of assay [1] is Death-associated protein kinase 1 (Homo sapiens) (UniProt P53355). To be noted: at 1 µM.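 Also: each value is a mean inhibition figure.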
For assay [2], the target named is T1, Serine/threonine-protein kinase DCLK2 (Homo sapiens) (UniProt Q8N568).
T1 sequence (whole entry): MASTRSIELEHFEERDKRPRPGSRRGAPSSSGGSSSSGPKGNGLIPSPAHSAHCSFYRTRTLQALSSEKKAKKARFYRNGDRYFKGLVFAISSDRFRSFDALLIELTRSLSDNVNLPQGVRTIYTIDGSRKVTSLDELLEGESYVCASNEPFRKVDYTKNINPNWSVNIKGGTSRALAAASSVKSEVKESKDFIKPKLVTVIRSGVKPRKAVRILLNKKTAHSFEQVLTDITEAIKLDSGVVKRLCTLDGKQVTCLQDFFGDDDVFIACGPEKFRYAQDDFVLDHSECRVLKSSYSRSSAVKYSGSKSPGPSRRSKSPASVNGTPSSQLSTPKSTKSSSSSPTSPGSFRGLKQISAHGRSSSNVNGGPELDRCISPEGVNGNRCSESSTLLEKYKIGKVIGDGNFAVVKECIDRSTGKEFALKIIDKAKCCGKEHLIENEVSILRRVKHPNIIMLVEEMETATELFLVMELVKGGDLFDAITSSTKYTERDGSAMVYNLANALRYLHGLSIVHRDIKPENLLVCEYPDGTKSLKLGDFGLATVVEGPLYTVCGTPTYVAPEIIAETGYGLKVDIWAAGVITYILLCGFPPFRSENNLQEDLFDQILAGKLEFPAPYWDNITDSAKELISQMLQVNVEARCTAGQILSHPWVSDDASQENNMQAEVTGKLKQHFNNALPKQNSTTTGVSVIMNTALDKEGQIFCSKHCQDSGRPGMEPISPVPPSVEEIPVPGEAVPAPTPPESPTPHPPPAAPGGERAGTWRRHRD
To be noted: at 0.1 µM.

The target in assay [3] is T1, Serine/threonine-protein kinase DCLK2 (Homo sapiens). To be noted: at 1 µM.
Assay [4] addresses MAP kinase-activated protein kinase 2 (Homo sapiens) (UniProt P49137). To be noted: at 0.1 µM.
The target is the same in assay [5]. To be noted: at 1 µM.
The target in assay [6] is MAP kinase-activated protein kinase 3 (Homo sapiens) (UniProt Q16644). To be noted: at 0.1 µM.
Assay [7] has the same target. To be noted: at 1 µM.
The target in assay [8] is Serine/threonine-protein kinase MARK1 (Homo sapiens) (UniProt Q9P0L2). To be noted: at 0.1 µM.
Chain of Serine/threonine-protein kinase MARK1 (Homo sapiens) (Q9P0L2 whole entry, looked up): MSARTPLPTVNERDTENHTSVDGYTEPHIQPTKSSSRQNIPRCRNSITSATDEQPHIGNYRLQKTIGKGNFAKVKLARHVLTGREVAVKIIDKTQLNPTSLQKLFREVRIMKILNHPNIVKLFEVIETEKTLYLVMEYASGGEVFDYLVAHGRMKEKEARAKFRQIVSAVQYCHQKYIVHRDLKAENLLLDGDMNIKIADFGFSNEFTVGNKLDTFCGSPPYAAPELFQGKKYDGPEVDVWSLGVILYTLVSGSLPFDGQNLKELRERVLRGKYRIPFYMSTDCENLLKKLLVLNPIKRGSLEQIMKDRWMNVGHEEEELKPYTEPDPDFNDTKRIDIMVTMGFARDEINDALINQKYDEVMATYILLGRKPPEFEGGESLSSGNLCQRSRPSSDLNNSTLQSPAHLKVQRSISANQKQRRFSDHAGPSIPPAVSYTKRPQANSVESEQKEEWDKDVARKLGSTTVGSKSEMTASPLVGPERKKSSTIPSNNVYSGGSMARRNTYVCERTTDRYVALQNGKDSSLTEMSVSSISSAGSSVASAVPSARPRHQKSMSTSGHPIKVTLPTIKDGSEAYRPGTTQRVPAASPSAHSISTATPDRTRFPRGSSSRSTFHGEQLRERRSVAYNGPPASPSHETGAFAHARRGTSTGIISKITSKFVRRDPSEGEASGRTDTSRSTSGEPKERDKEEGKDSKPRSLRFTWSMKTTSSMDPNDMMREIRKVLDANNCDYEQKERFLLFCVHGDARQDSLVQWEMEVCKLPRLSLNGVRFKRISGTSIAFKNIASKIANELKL
The target is the same in assay [9]. To be noted: at 1 µM.
Assay [10] has as its target MAP/microtubule affinity-regulating kinase 3 (Homo sapiens) (UniProt P27448). To be noted: at 0.1 µM.
For assay [11] the target is unchanged. To be noted: at 1 µM.
The target in assay [12] is T2, MAP/microtubule affinity-regulating kinase 4 (Homo sapiens) (UniProt Q96L34).
T2 sequence (whole entry): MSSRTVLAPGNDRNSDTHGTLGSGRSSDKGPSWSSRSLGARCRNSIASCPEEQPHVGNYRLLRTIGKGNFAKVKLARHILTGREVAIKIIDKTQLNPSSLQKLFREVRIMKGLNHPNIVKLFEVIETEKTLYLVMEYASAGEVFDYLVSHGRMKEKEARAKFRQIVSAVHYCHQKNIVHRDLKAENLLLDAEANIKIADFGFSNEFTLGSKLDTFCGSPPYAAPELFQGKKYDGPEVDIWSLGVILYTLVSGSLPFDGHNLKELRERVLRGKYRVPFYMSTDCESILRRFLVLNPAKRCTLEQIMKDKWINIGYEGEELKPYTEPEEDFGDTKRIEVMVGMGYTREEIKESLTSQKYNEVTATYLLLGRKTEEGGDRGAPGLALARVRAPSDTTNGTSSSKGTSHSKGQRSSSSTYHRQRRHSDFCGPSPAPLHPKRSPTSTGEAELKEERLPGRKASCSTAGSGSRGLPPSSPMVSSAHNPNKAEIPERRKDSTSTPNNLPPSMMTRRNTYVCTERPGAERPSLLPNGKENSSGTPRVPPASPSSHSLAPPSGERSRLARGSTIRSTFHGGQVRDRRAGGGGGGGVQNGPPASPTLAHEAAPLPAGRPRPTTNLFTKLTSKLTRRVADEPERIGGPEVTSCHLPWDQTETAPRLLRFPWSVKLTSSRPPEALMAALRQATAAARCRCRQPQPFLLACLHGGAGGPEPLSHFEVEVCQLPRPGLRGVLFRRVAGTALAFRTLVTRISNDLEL
To be noted: at 0.1 µM.

In assay [13] the target is T2, MAP/microtubule affinity-regulating kinase 4 (Homo sapiens). To be noted: at 1 µM.
For assay [14], the target named is Maternal embryonic leucine zipper kinase (Homo sapiens) (UniProt Q14680). To be noted: at 0.1 µM.
Chain of Maternal embryonic leucine zipper kinase (Homo sapiens) (Q14680 whole entry, looked up): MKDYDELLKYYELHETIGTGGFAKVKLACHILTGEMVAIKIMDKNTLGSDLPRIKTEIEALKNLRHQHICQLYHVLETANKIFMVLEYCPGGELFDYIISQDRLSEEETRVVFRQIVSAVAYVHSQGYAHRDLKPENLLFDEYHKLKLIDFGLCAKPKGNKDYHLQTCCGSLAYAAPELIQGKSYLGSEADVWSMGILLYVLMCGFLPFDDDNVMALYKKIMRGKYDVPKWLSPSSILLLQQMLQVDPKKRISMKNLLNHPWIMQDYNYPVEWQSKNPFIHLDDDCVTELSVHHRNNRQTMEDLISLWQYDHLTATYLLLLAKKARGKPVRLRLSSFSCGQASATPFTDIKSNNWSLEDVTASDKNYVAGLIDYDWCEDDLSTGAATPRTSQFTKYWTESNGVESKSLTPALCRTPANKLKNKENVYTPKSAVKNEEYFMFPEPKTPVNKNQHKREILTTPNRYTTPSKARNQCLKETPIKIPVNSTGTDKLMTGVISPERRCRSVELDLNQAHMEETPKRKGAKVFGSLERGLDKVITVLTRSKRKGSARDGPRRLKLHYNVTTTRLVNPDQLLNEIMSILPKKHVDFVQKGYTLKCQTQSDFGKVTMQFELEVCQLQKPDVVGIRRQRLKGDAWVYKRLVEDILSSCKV
The target is the same in assay [15]. To be noted: at 1 µM.
For assay [16], the target named is MAP kinase-interacting serine/threonine-protein kinase 1 (Homo sapiens) (UniProt Q9BUB5). To be noted: at 0.1 µM.
Chain of MAP kinase-interacting serine/threonine-protein kinase 1 (Homo sapiens) (Q9BUB5 whole entry, looked up): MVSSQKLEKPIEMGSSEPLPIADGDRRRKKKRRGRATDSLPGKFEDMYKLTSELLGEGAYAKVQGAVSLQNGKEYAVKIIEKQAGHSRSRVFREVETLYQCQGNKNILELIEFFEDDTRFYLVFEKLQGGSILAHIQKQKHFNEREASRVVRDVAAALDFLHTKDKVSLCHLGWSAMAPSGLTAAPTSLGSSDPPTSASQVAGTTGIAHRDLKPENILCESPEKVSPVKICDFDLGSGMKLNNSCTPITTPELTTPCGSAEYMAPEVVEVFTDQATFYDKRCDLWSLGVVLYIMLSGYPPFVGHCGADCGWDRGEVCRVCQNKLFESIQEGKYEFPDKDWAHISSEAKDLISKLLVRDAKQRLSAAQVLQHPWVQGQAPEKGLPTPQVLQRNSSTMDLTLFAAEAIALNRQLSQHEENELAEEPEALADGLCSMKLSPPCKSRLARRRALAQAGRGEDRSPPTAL
The target is the same in assay [17]. To be noted: at 1 µM.
The target in assay [18] is MAP kinase-interacting serine/threonine-protein kinase 2 (Homo sapiens) (UniProt Q9HBH9). To be noted: at 0.1 µM.
Chain of MAP kinase-interacting serine/threonine-protein kinase 2 (Homo sapiens) (Q9HBH9 whole entry, looked up): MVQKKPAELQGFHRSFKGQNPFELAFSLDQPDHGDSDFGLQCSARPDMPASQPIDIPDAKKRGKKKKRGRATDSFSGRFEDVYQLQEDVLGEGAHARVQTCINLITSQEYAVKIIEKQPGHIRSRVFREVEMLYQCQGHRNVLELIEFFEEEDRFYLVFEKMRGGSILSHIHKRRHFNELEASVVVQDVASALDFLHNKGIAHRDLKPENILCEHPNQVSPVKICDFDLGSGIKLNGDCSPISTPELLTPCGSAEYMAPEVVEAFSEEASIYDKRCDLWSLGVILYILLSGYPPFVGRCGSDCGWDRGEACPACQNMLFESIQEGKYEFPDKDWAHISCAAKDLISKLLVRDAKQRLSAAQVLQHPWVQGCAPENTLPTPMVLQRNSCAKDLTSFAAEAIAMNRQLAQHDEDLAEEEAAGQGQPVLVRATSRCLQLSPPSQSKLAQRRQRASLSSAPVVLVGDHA
Assay [19] has the same target. To be noted: at 1 µM.
For assay [20], the target named is Serine/threonine-protein kinase MARK2 (Homo sapiens) (UniProt Q7KZI7). To be noted: at 0.1 µM.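 Also: mean percent inhibition of PAR-1Balpha kinase activity, reported from the GSK PKIS screen.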

Chain of Death-associated protein kinase 1 (Homo sapiens) (P53355 whole entry, looked up): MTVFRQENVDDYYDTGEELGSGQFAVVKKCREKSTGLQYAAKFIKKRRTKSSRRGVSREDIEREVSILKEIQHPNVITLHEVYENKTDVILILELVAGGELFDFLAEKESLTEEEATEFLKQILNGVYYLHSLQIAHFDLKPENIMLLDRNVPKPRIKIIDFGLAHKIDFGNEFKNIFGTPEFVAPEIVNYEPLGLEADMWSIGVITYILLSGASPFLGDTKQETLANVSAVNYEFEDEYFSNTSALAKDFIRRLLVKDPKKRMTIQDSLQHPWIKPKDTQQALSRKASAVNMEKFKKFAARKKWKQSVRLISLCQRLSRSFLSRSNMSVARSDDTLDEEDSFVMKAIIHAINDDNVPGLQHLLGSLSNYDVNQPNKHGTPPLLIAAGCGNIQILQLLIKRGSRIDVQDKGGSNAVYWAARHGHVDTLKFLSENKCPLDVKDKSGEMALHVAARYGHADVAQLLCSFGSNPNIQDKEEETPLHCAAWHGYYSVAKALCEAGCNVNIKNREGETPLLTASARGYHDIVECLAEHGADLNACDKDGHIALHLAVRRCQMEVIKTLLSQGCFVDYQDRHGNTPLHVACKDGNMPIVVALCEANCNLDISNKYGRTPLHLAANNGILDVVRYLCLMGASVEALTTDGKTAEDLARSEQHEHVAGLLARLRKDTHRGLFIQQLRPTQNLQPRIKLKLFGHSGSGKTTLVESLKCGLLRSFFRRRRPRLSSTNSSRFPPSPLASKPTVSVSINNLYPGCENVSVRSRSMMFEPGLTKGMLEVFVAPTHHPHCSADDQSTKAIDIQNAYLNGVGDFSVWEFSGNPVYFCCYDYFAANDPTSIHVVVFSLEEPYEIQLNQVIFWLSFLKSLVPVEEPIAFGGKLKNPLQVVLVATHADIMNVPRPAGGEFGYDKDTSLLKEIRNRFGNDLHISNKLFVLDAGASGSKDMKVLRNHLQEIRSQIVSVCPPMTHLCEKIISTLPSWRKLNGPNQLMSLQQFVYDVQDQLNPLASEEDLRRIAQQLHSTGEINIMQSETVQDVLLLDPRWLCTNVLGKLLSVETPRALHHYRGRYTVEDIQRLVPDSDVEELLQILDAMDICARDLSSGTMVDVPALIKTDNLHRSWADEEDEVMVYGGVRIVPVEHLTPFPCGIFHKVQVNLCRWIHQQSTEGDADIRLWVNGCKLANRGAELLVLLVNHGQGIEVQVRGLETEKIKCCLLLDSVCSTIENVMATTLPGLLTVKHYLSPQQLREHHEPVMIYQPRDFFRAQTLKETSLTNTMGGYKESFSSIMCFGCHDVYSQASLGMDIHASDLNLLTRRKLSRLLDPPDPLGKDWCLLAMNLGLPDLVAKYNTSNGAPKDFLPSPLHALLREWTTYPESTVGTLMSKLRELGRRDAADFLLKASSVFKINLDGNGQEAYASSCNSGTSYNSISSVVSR
Chain of MAP/microtubule affinity-regulating kinase 3 (Homo sapiens) (P27448 whole entry, looked up): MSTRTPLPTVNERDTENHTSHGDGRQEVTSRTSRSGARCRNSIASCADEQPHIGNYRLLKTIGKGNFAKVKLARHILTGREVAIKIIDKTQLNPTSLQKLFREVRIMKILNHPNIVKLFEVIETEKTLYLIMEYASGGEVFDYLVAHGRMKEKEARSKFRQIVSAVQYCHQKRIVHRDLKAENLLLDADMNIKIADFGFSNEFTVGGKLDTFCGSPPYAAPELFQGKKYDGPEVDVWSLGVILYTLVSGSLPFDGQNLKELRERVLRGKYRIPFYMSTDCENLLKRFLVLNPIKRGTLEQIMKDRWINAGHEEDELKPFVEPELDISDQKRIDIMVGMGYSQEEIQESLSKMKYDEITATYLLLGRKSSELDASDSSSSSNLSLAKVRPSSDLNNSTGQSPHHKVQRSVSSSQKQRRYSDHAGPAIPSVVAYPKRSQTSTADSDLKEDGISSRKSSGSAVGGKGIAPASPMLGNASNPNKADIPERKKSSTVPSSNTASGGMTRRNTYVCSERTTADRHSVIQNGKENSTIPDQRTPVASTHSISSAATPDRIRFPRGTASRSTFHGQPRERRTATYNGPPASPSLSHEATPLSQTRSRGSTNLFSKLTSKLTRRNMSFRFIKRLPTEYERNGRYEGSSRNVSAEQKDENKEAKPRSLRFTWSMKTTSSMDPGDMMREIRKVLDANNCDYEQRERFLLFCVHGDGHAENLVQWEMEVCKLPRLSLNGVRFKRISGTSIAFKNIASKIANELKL
Chain of MAP kinase-activated protein kinase 2 (Homo sapiens) (P49137 whole entry, looked up): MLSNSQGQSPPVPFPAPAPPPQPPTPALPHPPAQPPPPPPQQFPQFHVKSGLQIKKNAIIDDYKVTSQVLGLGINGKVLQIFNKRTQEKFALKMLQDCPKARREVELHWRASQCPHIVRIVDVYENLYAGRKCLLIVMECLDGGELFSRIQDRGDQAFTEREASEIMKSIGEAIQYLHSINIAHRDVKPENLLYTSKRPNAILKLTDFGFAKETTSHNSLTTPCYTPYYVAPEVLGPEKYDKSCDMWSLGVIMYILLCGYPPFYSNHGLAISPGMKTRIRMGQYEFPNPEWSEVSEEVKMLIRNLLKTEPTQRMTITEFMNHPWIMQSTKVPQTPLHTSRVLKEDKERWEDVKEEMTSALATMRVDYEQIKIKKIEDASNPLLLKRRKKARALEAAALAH

In general, inhibition refers to the drop in the measured response relative to a control, in per cent. As for `COc1cc2ncn(-c3cc(OCCc4ccccc4)c(C(N)=O)s3)c2cc1OC`, the inhibition worked out at 1.51% in assay [1]; 0.43% in [2]; 0.05% in assay [3]; 0.61% in assay [4]; 1.03% in assay [5]; 2.1% in assay [6]. Moreover, the inhibition in [7] stood at 4.28%; in assay [8], 3.11%; in assay [9] it was 3.45%; in assay [10], 3.88%; in assay [11] it was 1.74%; in assay [12] it was 0.87%. For the same compound, the inhibition in [13] stood at 0.86%; in assay [14] it was 3.07%; in assay [15] it was 1.31%; in assay [16], 2%; in assay [17], 6.3%; in assay [18], 0.86%. Besides, the inhibition in assay [19] was 12.8%; in [20], 1%.
Take `C#Cc1cccc(Nc2ncnc3ccc(OCCCCNCCS(C)(=O)=O)cc23)c1`: the inhibition in assay [1] was 2.74%; in [2], -0.45%; in assay [3], -4.44%; in [4], 2.15%; in [5] it was 1.98%; in [6] it was 4.84%. The inhibition was 4.44% in assay [7]; 5.11% in assay [8]; 8.02% in assay [9]; 5.17% in assay [10]; 6.08% in assay [11]; 2.28% in assay [12]. Also, the inhibition in [13] worked out at 3.56%; in assay [14], 3.6%; in assay [15], 8.09%; in [16] it was 9.11%; in assay [17], 46.7%; in [18] it was 4.73%. The inhibition in [19] was 31.8%; in assay [20] it was 1.67%.
As to `COc1ccc2ncn(-c3cc(O[C@H](C)c4ccccc4Cl)c(C(N)=O)s3)c2c1`, the inhibition was 1.29% in [1]; -3.36% in assay [2]; -2.8% in [3]; 1.56% in assay [4]; 1.62% in [5]; 3.18% in assay [6]. Further, the inhibition came to 2.49% in assay [7]; 3.24% in [8]; 2.92% in assay [9]; 3.81% in [10]; 3.11% in assay [11]; 2.49% in assay [12]. Further, the inhibition in [13] stood at 2.42%; in assay [14], 7.14%; in assay [15], 6.08%; in [16] it was 1.84%; in [17], 2.25%; in assay [18], 0.29%. The inhibition in assay [19] is 2.7%; in assay [20] it was -0.63%.
As for `CCN(CC)Cc1ccc(Nc2nccc(-c3cnn4ncccc34)n2)cc1`, the inhibition in assay [1] was 1.28%; in [2], -4.15%; in assay [3] it was 1.64%; in [4], 0.69%; in assay [5], 2.01%; in assay [6], 2.61%. Also, the inhibition was 3.32% in assay [7]; 4.03% in assay [8]; 20.9% in assay [9]; 4.34% in [10]; 24.7% in assay [11]; 4.42% in assay [12]. The inhibition is 18.9% in assay [13]; 12.5% in assay [14]; 55.4% in assay [15]; 2.28% in assay [16]; 9.82% in assay [17]; 2.76% in assay [18]. For the same compound, the results for the inhibition in assay [19] and in assay [20] were 8.84% and 3.28%, respectively.
Take `COc1cc(N2CCN(C(C)C)CC2)ccc1Nc1nc(Nc2ccc(F)cc2C(=O)NC[C@@H](O)CO)c2cc[nH]c2n1`: the inhibition in assay [1] is 46.8%; in assay [2], 2.24%; in assay [3], -4.14%; in assay [4] it was 1.77%; in assay [5] it was 2.39%; in assay [6], 4.35%. The inhibition in assay [7] was found to be 4.3%; in [8], 3.88%; in assay [9], 7.69%; in assay [10], 1.03%; in [11], 19.6%; in [12], 1.95%. The inhibition was found to be 2.9% in assay [13]; 3.61% in assay [14]; 19.9% in assay [15]; 3.33% in assay [16]; 8.52% in [17]; 1.03% in assay [18]. Besides, the inhibition turned out to be 5.28% in assay [19] and 1.97% in assay [20].
